Laboratory results published in PubChem BioAssay AID488969 (Vanderbilt High Throughput Screening Facility, 2010).
The full ranking holds about 110,000 compounds; the median of “z-score” is about -0.1, and the highest 2% start at about 2. The sample holds the highest values, similar compounds and a random draw of the others, so the mix is not that of the screen. Active and inactive are the calls of the source.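 Rule for the calls: active = z-score in the third read window above 3 or below -3; inactive = the rest.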

Each molecule was assayed against Metabotropic glutamate receptor 8 (Rattus norvegicus) (UniProt P70579) (assay: rat mGluR8 modulators via GIRK flux, primary screen, cell-based, thallium flux, HTS (AID 488969)). Details: HEK293 rat mGluR8, GIRK (G protein-gated inwardly rectifying potassium channel) thallium flux, FluoZin2; at 10 µM; stronger effect = higher value; submaximal glutamate (EC20) added with thallium.
Metabotropic glutamate receptor 8 (Rattus norvegicus), sequence (P70579 whole entry, looked up): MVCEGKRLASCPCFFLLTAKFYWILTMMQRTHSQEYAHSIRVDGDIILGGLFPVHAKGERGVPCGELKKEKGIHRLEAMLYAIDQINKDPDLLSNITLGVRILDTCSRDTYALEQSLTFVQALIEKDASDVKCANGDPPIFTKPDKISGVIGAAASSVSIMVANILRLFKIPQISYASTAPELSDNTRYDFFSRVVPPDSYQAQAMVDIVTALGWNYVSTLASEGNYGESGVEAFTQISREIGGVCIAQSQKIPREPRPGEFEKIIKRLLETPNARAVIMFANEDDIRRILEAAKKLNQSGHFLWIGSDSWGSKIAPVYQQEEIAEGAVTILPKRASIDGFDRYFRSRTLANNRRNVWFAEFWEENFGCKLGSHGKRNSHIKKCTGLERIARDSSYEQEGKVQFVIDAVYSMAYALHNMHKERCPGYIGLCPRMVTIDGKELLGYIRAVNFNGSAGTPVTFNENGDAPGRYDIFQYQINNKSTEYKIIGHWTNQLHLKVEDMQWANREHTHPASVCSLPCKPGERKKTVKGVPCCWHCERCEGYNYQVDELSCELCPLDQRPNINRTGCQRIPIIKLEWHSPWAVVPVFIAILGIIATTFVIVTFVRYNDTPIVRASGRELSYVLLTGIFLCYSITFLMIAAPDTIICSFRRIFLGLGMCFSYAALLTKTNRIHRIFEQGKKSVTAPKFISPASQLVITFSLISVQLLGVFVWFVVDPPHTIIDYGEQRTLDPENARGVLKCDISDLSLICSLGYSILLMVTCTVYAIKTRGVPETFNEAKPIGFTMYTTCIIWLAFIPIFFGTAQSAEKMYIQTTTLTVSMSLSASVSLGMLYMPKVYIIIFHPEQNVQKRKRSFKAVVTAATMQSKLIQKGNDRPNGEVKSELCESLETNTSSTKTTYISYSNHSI

Compound | z-score
C=CCNC(=O)C1CC(=O)N(c2ccc(OCC(=O)Nc3ccc(C)cc3)cc2)C1 (configuration not stated) | 0.104
O=C(O)c1cc(NCc2ccccc2C(F)(F)F)ccc1N1CCOCC1 | -0.168
Cc1cccc(OCC(=O)Nc2ccc(N3CCN(C(=O)c4ccccc4)CC3)cc2)c1 | -0.0735
Cc1ccc(SC(=O)COc2ccccc2C)cc1 | -0.399
COc1ccc(/C=N/NC(=S)Nc2ccccc2)cc1COc1ccc(F)cc1F | -0.047
CCNS(=O)(=O)c1cc(S(C)(=O)=O)ccc1Cl | 8.32 (active)
CC(C)CNC(=S)Nc1ccc(Oc2ccccc2)cc1 | 2.69
COc1ccc(N2CCN(CCCNC(=O)Nc3ccccc3)CC2)cc1 | 0.121
O=C(NC1CCCCC1)C(c1ccccc1)N(Cc1ccco1)C(=O)Cn1cnc2ccccc21 (configuration not stated) | -1.29
CC(C)NC(=S)N/N=C1\CCCCc2ccccc21 | -0.471
C=CCN(Cc1cccc(OC)c1OC)S(=O)(=O)N(C)C | -0.164
O=C(O)CCN1C(=O)/C(=C\c2ccc(-c3nc4ccccc4s3)o2)SC1=S | 2.49
CN(C)[C@@H]1CCC[C@H]1OC(=O)C(c1ccccc1)c1ccccc1 | -1.41
CC(C)OC(=O)c1ccc(N2C(=O)C3CC=CCC3C2=O)cc1 (configuration not stated) | 0.0622
O=C(O)C(Cc1c[nH]c2ccccc12)NS(=O)(=O)c1cccc2nsnc12 (configuration not stated) | 0.00264
CC(C)Cn1c(-c2csc3ccccc23)n[nH]c1=S | 0.509
COc1ccc(CC(=O)NNC(=S)Nc2ccccc2)cc1Br | 0.376
CCOc1ccc(-n2c(=S)sc3c(=O)[nH]c(SCC(=O)NC(C)CC)nc32)cc1 (configuration not stated) | -0.859
CCCNC(=O)CCC(=O)Nc1ncc(-c2ccc(C)cc2)n1C | -0.382
CCOC(=O)COc1ccc(S(=O)(=O)Nc2cccc(SC)c2)cc1 | -0.28
CC(C)NC(=S)NC(=O)/C=C/c1cccc2ccccc12 | 0.214
CCC(C)n1c(SCc2ccc([N+](=O)[O-])cc2)nc2ccsc2c1=O (configuration not stated) | 0.36
Cc1cc(C)nc(NC(=O)c2ccc(C)c([N+](=O)[O-])c2)n1 | -0.0674
O=C(NCc1cccnc1)c1ccccc1[N+](=O)[O-] | -0.0931

Compound | z-score
CS(=O)(=O)C1=NSC2=NC(=O)/C(=C\c3cccn3-c3ccc(Cl)cc3)C(=N)N21 | -0.377
CCOc1ccccc1Nc1nnc(Cc2ccccc2Cl)c(=O)[nH]1 | 12.8 (active)
Nc1nc(CSC(=S)N2CCOCC2)nc(Nc2ccccc2)n1 | 2.25
CCN(c1ccccc1)S(=O)(=O)c1ccc(NC(=S)NC(=O)c2cccs2)cc1 | 2.75
COc1cc(CNC2CCCC2)cc(Cl)c1OCc1ccccc1Cl | 0.0424
Clc1ccc(/C=N/Nc2nc(Cl)nc3ccccc23)cc1 | 2.24
Cc1ccc2c(c1)N(C(=O)c1ccco1)C(C)(C)c1ssc(=S)c1-2 | -0.788
O=C(CC1Nc2ccccc2NC1=O)NCCCN1CCCCCC1 (configuration not stated) | 2.07
COc1ccc(OC)c(NC(=O)Nc2ccc(Cl)cc2)c1 | 0.245
COc1cc(/C=N/NC(=O)c2sc(N)c(C#N)c2C)cc(Br)c1O | -0.544
c1ccc(COc2ccc(OCCCNC3CCCC3)cc2)cc1 | 2.46
O=C1C(=Cc2cccn2-c2ccc(O)cc2)C(=O)c2ccccc21 | -0.204
COc1ccc2nc3oc(C(=O)Nc4ccc(OC)c(OC)c4)cc3cc2c1 | 4.91 (active)
CCOC(=O)C1=C(C)NC(=O)NC1c1ccc(OC)c(CN2CCOCC2)c1 (configuration not stated) | 0.00374
CCOC(=O)CSc1nc2ccccc2c(=O)n1C1CCCC1 | 0.684
Clc1ccc(/C=N/Nc2nn[nH]n2)cc1 | -1.27
CS(=O)(=O)Nc1ccccc1Oc1ccccc1 | 0.607
COCC(=O)Nc1nnc(COc2ccc(Cl)cc2)s1 | 0.279
Cc1cccc(NC(=O)COC(=O)c2ccccc2-c2nc3ccccc3s2)c1C | -0.272
Cc1cccc(NC(=S)NNC(=O)c2ccccc2Br)c1 | 0.847
CC(C)OCCCNC(=O)c1cc2c(=O)n(C)c3ccccc3c2n1C | -0.527
COC(=O)c1ccc(Oc2nc3c(c(=O)n(C)c(=O)n3C)n2CCC(C)C)cc1 | 1.63
COc1ccc(S(=O)(=O)N2CCC(CN3C(=O)c4cccc5cccc(c45)C3=O)CC2)cc1 | -0.138
O=C(N/N=C/c1ccc[nH]1)c1ccccc1[N+](=O)[O-] | -0.104

Compound | z-score
Cc1cc(=O)n2cc(-c3ccccc3)nc2[nH]1 | -0.318
COc1ccc2nc(/N=C/c3c(C)[nH]n(-c4ccc(C)cc4)c3=O)sc2c1 | 9.39 (active)
O=C(CN1CCOCC1)Nc1ccc(Oc2ccccc2)cc1 | 1.91
CC(=O)c1sc(NC(=O)c2cc(-c3ccccc3)nn2-c2ccccc2)nc1C | 3 (active)
CCC1Cc2c(nc3c4c(nc(N5CCOCC5)c(C#N)c24)NC(C)=N3)O1 (configuration not stated) | -0.387
Cn1ncc(Br)c1C(=O)N/N=C/c1cccc(OC2CSC2)c1 | -0.309
Cc1n[nH]c(C)c1S(=O)(=O)N(CC(=O)Nc1ccc2c(c1)OCCO2)c1ccc(C(C)C)cc1 | -0.193
Cc1cc(C(=O)CSc2nc3ccccc3o2)c(C)n1CC1CCCO1 (configuration not stated) | -0.415
O=C(NC(=S)Nc1ccccc1N1CCOCC1)c1sc2ccccc2c1Cl | 1.18
Cc1cccc(-c2nc(=S)c3c(n2Cc2ccco2)CCCC3)c1 | 0.581
CC1CCC(NC(=O)CC2Oc3ccccc3NC2=O)CC1 (configuration not stated) | -0.471
CC(C)(C)C(=O)Nc1ccc(-c2cn3ccsc3n2)cc1 | -1.44
CCCC(=O)Nc1cc(=O)n(C)c(=O)n1C | -0.309
O=C(Oc1ccc(Br)cc1C(=S)N1CCCC1)c1ccccc1Cl | -0.0754
CCOC(=O)Cc1csc(NC(=O)c2ccc(Br)o2)n1 | 0.017
CCOC(=O)c1ccc(NC(=O)c2ccccc2)cc1 | -0.0754
COc1ccccc1C(=O)Nc1ccc2c(c1)OCO2 | 0.246
Cc1cccc(C(=O)N2CCN(Cc3ccc4c(c3)OCO4)CC2)c1 | -0.0762
COc1cccc(C(=O)CSc2nnc(-c3cc(OC)cc(OC)c3)o2)c1 | 0.263
Cc1sc2ncnc(N=Nc3c(O)[nH]c4ccccc34)c2c1C | -0.0288
O=C(OCCN1C(=O)c2cccc3c(N4CCOCC4)ccc(c23)C1=O)c1cc(Cl)cc(Cl)c1 | 5.23 (active)
COc1cccc(CNC(=O)C2(C)Oc3ccccc3NC2=O)c1 (configuration not stated) | -0.3
O=C(NCc1ccccc1)c1ccc2c(=O)n(CCCN3CCCC3=O)c(=S)[nH]c2c1 | 4.92 (active)
O=C(NCc1cccnc1)c1cccc(Cl)c1 | 0.278
